# Laboratory results published in PMC5540273 (PLoS ONE, 2017).
# Tests used:
# Settings in all cases: concentration: 1 μM, replicates: in singlicate; n = 1
# PIP5K1A = system: PIP5K1A
# PIP5K1C = system: PIP5K1C
# PIP5K2B = system: PIP5K2B
# PIP5K2C = system: T1, PIP5K2C
# T1 construct: gene PIP4K2C
# PKAC-alpha = system: T2, PKAC-alpha
# T2 construct: gene PRKACA
# PKAC-beta = system: T3, PKAC-beta
# T3 construct: gene PRKACB
# PKMYT1 = system: PKMYT1
# PKN1 = system: PKN1
# PKN2 = system: PKN2
# PLK1 = system: PLK1
# 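Note: KINOMEscan kinase panel screen.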
SMILES,%Inh (PIP5K1A),%Inh (PIP5K1C),%Inh (PIP5K2B),%Inh (PIP5K2C),%Inh (PKAC-alpha),%Inh (PKAC-beta),%Inh (PKMYT1),%Inh (PKN1),%Inh (PKN2),%Inh (PLK1)
CC(C)c1nc(-c2cccc(NS(=O)(=O)c3c(F)cccc3F)c2F)c(-c2ccnc(Nc3ccc(N4CCOCC4)nc3)n2)s1 [GSK2008607],0%,45%,0%,87%,0%,0%,24%,6%,0%,0%
Cc1ccc(C(=O)N2CC[C@@H](O)C2)cc1-n1c(C)cc(OCc2ccc(F)cc2F)c(Br)c1=O,0%,50%,0%,38%,3%,0%,0%,16%,0%,0%
Nc1n[nH]c2cnc(-c3ccccc3)cc12 [SB-642124],40%,0%,32%,18%,0%,0%,15%,0%,31%,0%
Cl.c1ccc(-c2ccc3c(Nc4ccc5[nH]ccc5c4)ccnc3c2)nc1 [GW440138],50%,66%,8%,65%,0%,0%,0%,0%,0%,0%
COc1ccc(Nc2nccc(N3CCC(NC(=O)Nc4cccc(OC)c4)C3)n2)cc1 (stereo not shown) [GSK1379742],0%,44%,14%,16%,1%,0%,0%,0%,0%,5%
CN(C)S(=O)(=O)c1cc(-c2ccc3nccc(-c4cccc(S(N)(=O)=O)c4)c3c2)cnc1N [GSK1669921],0%,36%,21%,85%,3%,10%,0%,57%,0%,33%
Cl.Cl.NCC(NC(=O)c1cc(-c2ccccc2)c(-c2ccnc3[nH]ccc23)s1)c1ccccc1 (stereo not shown) [GSK1321561],8%,50%,14%,7%,98.3%,97%,3%,25%,19%,5%
c1ccc(Oc2ccc(Nc3ccnc4cc(-c5ccc(CNCCN6CCOCC6)o5)ccc34)cc2)nc1 [GW567145],62%,71%,21%,57%,0%,0%,0%,0%,0%,0%
O=C(Nc1n[nH]c2cc(-c3ccoc3)ccc12)C1CC1 [SB-738481],28%,0%,18%,0%,0%,2%,0%,0%,22%,3%
Cc1occc1-c1ncc(OC[C@@H](N)Cc2c[nH]c3ccccc23)cc1-c1ccc2[nH]nc(C)c2c1.O=C(O)C(F)(F)F [GSK682037],75%,19%,40%,0%,99.8%,99.5%,7%,28%,64%,0%
CNC(=O)c1ccccc1Nc1nc(Nc2ccc(N3CCOCC3)cc2)ncc1Cl.Cl [GSK1576028],45%,0%,85%,57%,96.5%,93.6%,32%,55%,52%,96.3%
COc1cc(Nc2ncc3c(C)nc(-c4cc5ccccc5[nH]4)n3n2)cc(OC)c1OC [GW869516],0%,89%,29%,90.3%,0%,51%,25%,0%,0%,19%
Cl.Cl.NCC(C(=O)Nc1cc(Br)c(-c2ccnc3[nH]ccc23)s1)c1ccccc1 (stereo not shown) [GSK1269851],55%,38%,74%,1%,97.2%,93.6%,0%,100%,15%,0%
Cc1cccc(NC(=O)Nc2ccc(Oc3ncnc4ccn(C)c34)cc2)c1,0%,49%,2%,32%,0%,0%,0%,0%,0%,0%
O=C(Nc1ccccc1F)NC1CCN(c2ccnc(Nc3ccc(F)cc3)n2)CC1 [GSK1379800],1%,47%,12%,23%,0%,0%,7%,0%,0%,0%
COC(=O)Nc1nc2cc(Oc3ccc(NC(=O)Nc4cc(C(F)(F)F)ccc4F)cn3)ccc2[nH]1.Cl.Cl [GW681170],9%,61%,12%,19%,0%,0%,5%,15%,15%,0%
